Test results published in PubChem BioAssay AID1851 (National Center for Advancing Translational Sciences (NCATS), 2009).
About 5,800 (36%) of roughly 16,000 compounds were called active. Inconclusive results (about 23%) are left out. The call rests on the fitted dose curve; in most records, active means well fitted curve in the direction sought with a large enough effect; inconclusive means small, poorly fitted or top-dose-only effect, or effect the other way; inactive means no such curve, though single readings can be large or run the other way. The list shows a part of the results. Peptide text beside a SMILES is read from it. * marks the point of attachment. PhAc = O=C(Cc1ccccc1)*; OBn = c1ccc(CO*)cc1

The molecules below were run against Cytochrome P450 2C19 (Homo sapiens) (UniProt P33261) (assay: Cytochrome panel assay with activity outcomes). Settings: recombinant CYP, pro-luciferin dealkylation, luminescence, p450-cyp2c19; series mostly up to 57.1 µM; activity, negative = inhibition: at the top concentration.
Cytochrome P450 2C19 (Homo sapiens), sequence (P33261 whole entry, looked up): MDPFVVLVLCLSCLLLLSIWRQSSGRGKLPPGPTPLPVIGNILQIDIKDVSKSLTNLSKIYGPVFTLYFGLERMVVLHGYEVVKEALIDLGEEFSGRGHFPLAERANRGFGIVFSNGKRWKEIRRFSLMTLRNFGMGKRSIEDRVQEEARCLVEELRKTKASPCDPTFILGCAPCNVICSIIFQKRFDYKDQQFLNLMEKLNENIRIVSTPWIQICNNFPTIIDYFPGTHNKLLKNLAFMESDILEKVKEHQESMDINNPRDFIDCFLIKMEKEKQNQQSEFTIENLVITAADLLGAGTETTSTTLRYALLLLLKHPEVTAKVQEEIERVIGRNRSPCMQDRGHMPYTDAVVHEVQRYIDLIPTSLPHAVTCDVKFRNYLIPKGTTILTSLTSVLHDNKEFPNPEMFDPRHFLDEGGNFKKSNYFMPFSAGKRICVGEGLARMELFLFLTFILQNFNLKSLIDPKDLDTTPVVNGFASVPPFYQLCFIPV
On the % scale 0 is the no-effect control and ±100 the full control effect.

activity, negative = inhibition, inactive:
NCC(=O)Nc1ccccc1 -29.3% [at 11.4 µM]
O=c1oc2c(Cl)cc(Cl)cc2cc1-c1nnc(Nc2ccccc2F)s1 -20.3%
OC(CCCN1CCCCC1)(c1ccccc1)c1ccccc1 -10.8% [at 25.6 µM]
CCCC[C@H](CC)CN1CN(C[C@@H](CC)CCCC)CC(C)(N)C1 -6.91% [at 25.6 µM]
COC(=O)[C@@]1(Cc2ccc(F)cc2)[C@H]2c3cc(C(=O)N4CCCC4)n(Cc4ccc(OC(F)(F)F)cc4)c3C[C@H]2CN1C(=O)c1ccccc1 -38.2%
CN(C)Cc1c[nH]c2nc[nH]c(=O)c12 42.6% [at 11.4 µM]
O=C(O)CCNc1ncnc2nc[nH]c12 35.9% [at 11.4 µM]
O=c1n(-c2ccccc2)c(=O)n2n1CC[C@H]1/C(=N\OCc3ccccc3)[C@H]3O[C@@H]3[C@@H](O)[C@@H]12 44.7% [at 11.4 µM]
COc1cc2ccccc2cc1C(=O)Nc1ccc(S(=O)(=O)Nc2cc(C)on2)cc1 -13.9%
O=C(C1=C(O)C(=O)N(Cc2ccco2)C1c1ccccc1)c1cccs1 (centres undefined) -4.5%
CC1(C)O[C@H]2[C@@H](c3[nH]nc4c(=O)[nH]c(=O)[nH]c34)OC[C@H]2O1 9.71% [at 11.4 µM]
O=C(CNC(=O)Cc1ccccc1)NCC(=O)OCc1ccccc1 (PhAc-Gly-Gly-OBn) 7.85%
COc1ccc(Oc2ncc3nc(-c4ccc(Cl)cc4)c(=O)n(C)c3n2)cc1 -13%
COc1ccc(-n2c(=O)c(-c3ccc(Cl)cc3)nc3cncnc32)cc1 -41.1%
O=P(O)(CCP(=O)(O)c1ccccc1)c1ccccc1 2.23% [at 11.4 µM]
Cc1cc(Nc2ccccc2)nc(N)n1 -10.5%
CCCOc1ccc(-c2nc(N)n[nH]2)cc1 -29.8%
CCCc1nnc(SCC(=O)N2CCCCC2)n1CCCOC -6.08%
O=C(c1cccc(F)c1)N1CCC[C@@]2(CCN(c3ccccc3)C2)C1 4.02%
NC(=NCCC[C@H](N)C(=O)O)NO 13.3%
CC(=O)N1CCC[C@@]2(CCN(Cc3nccs3)C2)C1 -16.1%
Nc1ncnc2nc(N3CCN(CCO)CC3)[nH]c12 -15.5% [at 11.4 µM]

AC50, active:
CCOC(=O)N1CCC(NC(=O)CSCc2cnn(-c3ccccc3)c2-n2cccc2)CC1 5.01 µM
CCCSc1nc(SCC(=O)NCc2ccccc2)c2c3c(sc2n1)COC(C)(CC)C3 (centres undefined) 11.2 µM
C[C@H](N)C(=O)OC(C)(C)Cc1ccc(Cl)cc1 3.98 µM
O=C(c1ccccc1)[C@H](Nc1ccc2ccccc2c1)c1ccccc1 1 µM
COC(=O)[C@@]1(Cc2ccccc2)[C@H]2c3cc(C(=O)N4CCCC4)n(Cc4ccc(C)o4)c3C[C@H]2CN1C(=O)c1ccccc1 2.51 µM
COc1cccc(/C=N/NC(=O)c2cccc([N+](=O)[O-])c2)c1OS(=O)(=O)c1ccc(C)cc1 4.47 µM
COc1ccc(NC(=O)CSc2nc3ccccc3c(=O)n2CCC(=O)N2CCCCC2)cc1 0.794 µM
COc1ccccc1CNc1ncnc2ccc(-c3ccccc3OC)cc12 3.16 µM
CSc1nc2c(c(=O)[nH]1)C(c1ccncc1)C(C(=O)OC(C)C)=C(C)N2 (centres undefined) 1.12 µM
O=S(=O)(c1ccc(F)cc1)N1CC2CCCN2c2ccc(C(F)(F)F)cc21 (centres undefined) 2.24 µM
CC(NC(=O)c1ccccc1)c1nc2ccccc2n1Cc1ccccc1F (centres undefined) 8.91 µM
COc1ccc(-c2n[nH]c(C)c2-c2ccc(Cl)cc2)c(O)c1 2.51 µM
CN(C)c1ccc(-c2cncnc2NCc2cccs2)cc1 0.631 µM
CCCCCn1c(CN2CCN(c3cc(Cl)ccc3C)CC2)nc2c1c(=O)[nH]c(=O)n2C 3.55 µM
Cc1c(C(=O)NN2CCOCC2)nn(-c2ccc(Cl)cc2Cl)c1-c1ccc(I)cc1 7.94 µM
COc1ccc(C2Nc3ccccc3C(=O)N2Cc2ccco2)cc1COc1ccc([N+](=O)[O-])cc1 (centres undefined) 2.51 µM
CCCCCCCCCCCCCCCCCC(=O)NC[C@@H](COP(=O)([O-])OCC[N+](C)(C)C)OCC 25.1 µM
COc1ccc2nc(NC(=O)C3CCN(S(=O)(=O)c4cccc5nsnc45)CC3)sc2c1 1.41 µM
O=C(O)c1cccc(N2CCCC2=O)c1 31.6 µM
O=S(=O)(c1ccccc1)N1CCC2(CCCN(c3ccccn3)C2)CC1 0.158 µM
CC1CCN(CC(=O)N2c3ccccc3Sc3cc4ccccc4cc32)CC1 3.16 µM
COc1ccccc1C1CC(c2c(-c3ccccc3)c3cc(Cl)ccc3[nH]c2=O)=NN1S(C)(=O)=O (centres undefined) 3.16 µM
O=C(Nc1cccc(NC(=O)N2CCN(c3ccccc3)CC2)c1)N1CCN(c2ccccc2)CC1 5.01 µM
Nc1nc(Br)c2c(F)cccc2c1-c1ccc(Cl)cc1 1.26 µM
COC(=O)[C@@]1(Cc2ccc(F)cc2)[C@@H]2C(=CC(=O)[C@H]2CC(=O)C(=O)N2CCCC2)CN1C(=O)c1ccccc1 31.6 µM
Cc1cccc(NC(=O)CSc2nc(COc3ccccc3)nc3ccccc23)c1C 2 µM
c1cncc(CNc2ncnc3ccc(-c4ccoc4)cc23)c1 0.0251 µM
Cc1cc(C)n(Cc2ccc(NC(=O)c3ccc(COc4ccccc4Br)cc3)cc2)n1 3.98 µM
O=S(=O)(Cc1cc(Oc2ccccc2)nc(-c2ccccc2)n1)c1ccccc1 1.26 µM
Cc1oc(-c2ccccc2Cl)nc1CSCC(=O)NC1CC1 14.1 µM

AC50, inactive:
COc1ccc(C(=O)N2CCC3(CC2)CN(Cc2ccc(C#N)cc2)C3)cc1
O=C(c1csnn1)N1CCC2(CC1)CN(Cc1cc(C(F)(F)F)cc(C(F)(F)F)c1)C2
